Assay outcomes deposited in PubChem BioAssay by National Center for Advancing Translational Sciences (NCATS).
Compounds with a hit are over-represented: about 7.1% of the library has one in this group of screens.
MCF10A rereplic = A quantitative high throughput screen for small molecules that induce DNA re-replication in MCF 10a normal breast cells; MCF 10A DNA re-replication, Hoechst nuclear intensity, 48 h; Potency, µM (top dose mostly 46.1 µM), without a hit: at the highest dose activity, positive = re-replication, hits mostly activators; hit rate 2.9% among 350,000; AID 624296, 2012; further: % of control where 0% means no effect; nearly all actives have a fitted effect of over 50% in size
SW480 rereplic = A quantitative high throughput screen for small molecules that induce DNA re-replication in SW480 colon adenocarcinoma cells | hit rate 1.8% among 340,000 | SW480 DNA re-replication, Hoechst DNA content imaging, 48 h | Potency, µM (titrated, usually from 46.1 µM), for the others: at the top dose re-replication activation, usual class: activators; further: % of control where 0% means no effect; nearly all actives have a fitted effect of over 55% in size
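Image-based DNA-content assay: after two days of treatment, nuclei were labelled with the DNA dye Hoechst and imaged, and hits were compounds raising the count of nuclei showing high fluorescence intensity.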
ELG1 genotox = qHTS screen for small molecules that induce genotoxicity in human embryonic kidney (HEK293T) cells expressing luciferase-tagged ELG1 | Potency, µM (top dose mostly 46 µM), inactives show top-dose activity change, positive = activation, hits mostly activators | hit rate 1.3% among 330,000 | HEK293T ELG1-luciferase reporter, luminescence, 16 h; further: % of control where 0% means no effect; nearly all actives have a fitted effect of over 60% in size
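16 hr compound incubation (37 °C, 5% CO2) of HEK293T cells carrying luciferase-tagged ELG1; luciferase then measured by ONE-Glo luminescence after 30 min at RT.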
A-T KAP1 phos = qHTS Assay for Identifying a Potential Treatment of Ataxia-Telangiectasia; F2112 A-T fibroblasts, KAP-1 phosphorylation AlphaLISA; neocarzinostatin DNA damage 30 min before lysis; hit rate 0.19% among 320,000; Potency, µM (doses to about 57.5 µM), for the others: at the highest dose activation, usual class: activators; further: % of control where 0% means no effect; nearly all actives have a fitted effect of over 45% in size
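ATM-like activity read as KAP-1 phosphorylation via AlphaLISA donor/acceptor antibody pairs after lysis and 6 hr at 25C. Cells were ATM-null patient fibroblasts (F2112, hTERT), dosed 60 min, then exposed to the DSB inducer NCS for 30 min.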
ELG1 DNA repair = qHTS screen for small molecules that inhibit ELG1-dependent DNA repair in human embryonic kidney (HEK293T) cells expressing luciferase-tagged ELG1 | HEK293T ELG1-luciferase reporter, luminescence, 16 h; DNA damage induced by 5-fluorouridine | hit rate 2.3% among 330,000 | Potency, µM (top dose mostly 46.1 µM), for inactives: top-dose activity change, negative = inhibition, usual class: inhibitors; further: on the % scale 0 is the no-effect control and ±100 the full control effect; nearly all actives have a fitted effect of over 55% in size
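Reporter activity after DNA damage by 5-fluorouridine is monitored. Compound-treated cells incubate 16 hr at 37 °C, then ONE-Glo is added for 30 min before luminescence reading.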
p53 reactivator = qHTS assay for re-activators of p53 using a Luc reporter; AID 504706, 2011; H1299 p53-A138V BP100-luciferase reporter, luminescence, 24 h; Potency, µM (series often up to 92.2 µM), inactives show at the highest dose activity change, positive = activation, hits mostly activators; hit rate 0.063% among 320,000; further: % of control where 0% means no effect; nearly all actives have a fitted effect of over 45% in size
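H1299 (p53-null), stable ts p53-A138V + BP100-Luc; 1000 cells/well, Opti-MEM/10% FBS; cpd 4 pt, 1:5; 24 h, 37 deg C, 5% CO2; detection reagent 10 min RT; luminescence.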
The depositor's hits bear a star; ? = inconclusive; / = no result shown; [ ] = another dose, or the depositor's remark. The call rests on the fitted dose curve; in most records, active means well fitted curve in the direction sought with a large enough effect; inconclusive means small, poorly fitted or top-dose-only effect, or another doubt; inactive means no such curve, though single readings can be large; an effect the other way counts as inactive or inconclusive. Potency means the concentration at half of the fitted maximal effect.

SMILES	MCF10A rereplic	SW480 rereplic	ELG1 genotox	A-T KAP1 phos	ELG1 DNA repair	p53 reactivator
Cc1ccc(C(=O)Nc2cc(C)nn2CCC#N)cc1	5%	-9%	4%	4%	6%	7%
CC1CCN(S(=O)(=O)c2cccc(C(=O)Nc3nncs3)c2)CC1	2%	-3%	-6%	9%	-16%	6%
Cc1ccc(C(C)C)c(OCCN2CCc3ccccc3C2)c1	?	-3%[9.22 µM]	-4%	35µM*	?	-4%
NC(=S)N/N=C1\CC(c2ccc3c(c2)OCCCO3)Oc2ccc(F)cc21 (stereo unspecified)	15%	-3%	-7%	-3%	3.7µM*	-7%
CN1CCc2c(C#N)c(N3CCCCC3)nc(NCc3ccccc3)c2C1	18µM*	?	-1%	15%	?	2%
O=C(c1cc(-c2ccccc2O)on1)N1CCc2ccccc2C1	7%	-3%	16%	-3%	?	?
Cc1cc(C)c2nc(NC(=O)c3ccc([N+](=O)[O-])o3)sc2c1	?	2%	-7%	-1%	?	?
CN(C)c1cccc2c1C(=O)c1ccccc1C2=O	-2%	-17%	1%	-7%	-6%	4%
Cc1cccc(OCC(=O)Nc2ccc3c(c2)OCCO3)c1	-4%	-4%[9.22 µM]	6.5µM*	7%	?	31%
COc1ccc(O)c(/C=N/NC(=O)CCC(=O)Nc2cccc(C)c2)c1	?	5.8µM*	2%	-9%	?	6%
O=C(O)/C=C/C(=O)c1ccc2c(c1)CCc1ccccc1-2	3.7µM*	4.1µM*	-11%	3%	?	-26%
CC(=O)c1cnc(N(C)C)s1	4%	-7%[9.22 µM]	3%	3%	5%	2%
COC(=O)Nc1ccc(S(=O)(=O)N2CCCC(C(=O)Nc3cccc4c3OCCO4)C2)cc1 (stereo unspecified)	5%	7%	-6%	-3%	21µM*	-2%
N#Cc1c(NC(=O)/C=C/C(=O)O)sc2c1CCN(Cc1ccccc1)C2	?	-18%	0%	11%	23%	-4%
O=c1[nH]c2ccccc2nc1/C=C/c1ccccc1	3.7µM*	?	?	4%	?	8%
O=C(Oc1cc(=O)oc2ccccc12)c1ccccc1	7.3µM*	4.1µM*	2%	-1%	4%	5%
Cc1nnc(SCCC(=O)Nc2ccccc2Cl)o1	7%	-23%	-2%	2%	-4%	/
CCCS(=O)(=O)c1nnnn1-c1cccc(OC)c1	6.5µM*	?	-35%	4%	?	-30%
CCOc1ccc(OCc2cccc(C(=O)N3CCCC3)c2)cc1	5%	-2%	0.65µM*	-1%	?	?
C=CC(=O)O	9%	-5%	/	/	/	/
Cc1ccc(SCC(=O)Nc2ccc3c(c2)C(=O)N(C)C3=O)cc1	3%	-5%	-2%	7%	11%	5%
C=CCn1c(O)c(N=NC(=S)Nc2ccccc2F)c2ccccc21	-13%	-53%	-1%	0%	6.5µM*	12%
Cc1ccc(Cn2nc(C)c(C(=O)NCC(c3ccc(F)cc3)N3CCOCC3)c2Cl)cc1 (stereo unspecified)	-5%	-8%	-6%	-3%	?	1%
CS(=O)(=O)N1N=C(c2ccco2)CC1c1ccccc1 (stereo unspecified)	3%	-5%	4%	5%	5%	-4%
O=c1cc(-c2ccccc2Cl)oc2c([N+](=O)[O-])c(O)cc(O)c12	0.82µM*	-3%	-16%	1%	3.7µM*	-3%
SMILES	MCF10A rereplic	SW480 rereplic	ELG1 genotox	A-T KAP1 phos	ELG1 DNA repair	p53 reactivator
O=C(Oc1cccc(Nc2ncnc3ccccc23)c1)c1cccnc1	8%	-10%	1%	2%	9%	5%
CCCCC[C@]12Cc3cc(OC)c(OC)cc3C(O1)c1c(cc(C)n(-c3ccccc3)c1=O)O2	/	/	/	-1%[11.5 µM]	/	/
Cc1ccc(Sc2c([N+](=O)[O-])c(=O)n(C)c3ccccc23)cc1	5.8µM*	4%	15%	?	4%	/
COc1cc(C2c3cc4c(cc3OC(NNC(N)=O)C2C)OCO4)cc(OC)c1OC (stereo unspecified)	0.73µM*	1.3µM*	/	/	/	/
CCOC(=O)c1c(CC(C)C)csc1/N=C/C1C(=O)CCCC1=O	?	16µM*	-1%	1%	-2%	2%
NC(=O)c1nsc(C(=O)N(c2ccccc2)C(C(=O)NCc2ccc(F)cc2)c2ccc(O)cc2)c1N (stereo unspecified)	13µM*	?	-18%	-1%	?	-3%
COc1cc(OC)cc(-c2cc3nc4c(c(N5CCN(c6ncccn6)CC5)n3n2)CCCC4)c1	?	13%	-1%	11%	15µM*	6%
CC(=O)c1c(N2CCN(c3ccccc3)CC2)nc(=S)n(-c2ccccc2)c1C	21µM*	13%	2%	1%	-5%	4%
NC(=O)/C=C/C(=O)Nc1ccc(Cl)cc1	15µM*	18%	4%	-13%	?	-10%
Cc1ccc(Sc2c(O)c3ccccc3n(C)c2=O)cc1	-1%	-270%	0%	-2%	-29%	-6%
Cc1ccc(C(=O)N/N=C/c2ccc([N+](=O)[O-])s2)cc1	24%	?	-5%	2%	-23%	-12%
COc1ccc(CCNC2=C(Cl)C(=O)N(CCc3ccc(OC)c(OC)c3)C2=O)cc1OC	3%	2%	-10%	2%	13µM*	-8%
COc1ccc(-c2nc3ccccn3c2CN2CCN(c3ccccc3F)CC2)cc1	?	13%	-5%	1%	?	-8%
CCOc1ccc(-c2nc(CSCC(=O)NCc3ccco3)c(C)o2)cc1	-3%	-3%	15%	/	7.3µM*	29%
Cc1cccc(COc2ccccc2C(=O)OCC(=O)N(C)c2c(N)n(Cc3ccccc3)c(=O)[nH]c2=O)c1	3%	20%	-12%	7%	21µM*	-6%
O=C1OCCN1C(=O)[C@H]1[C@H](c2ccccc2)C(c2cccc(Cl)c2)=NN1c1ccccc1	?	18µM*	-1%	?	0%	-4%
CCCCOc1ccc(C(=O)NCC(=O)OC2CCOC2=O)cc1 (stereo unspecified)	3.3µM*	?	/	/	/	/
Cc1ccc(S(=O)(=O)N2CCOCC2)cc1NC(=O)CSc1nnc2cc(C)c3ccccc3n12	?	1%	-6%	1%	18µM*	-15%
